System: Plasmodium falciparum NF54
Test: growth inhibition relative to untreated control; higher = more inhibition
Settings: 72 h
Procedure, shortened: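 P. falciparum NF54 ring stages (1% hematocrit, 1% parasitemia, 100 μL/well in 96-well half-area dark plates) were exposed for 72 h at 37 °C to single 5 μM or 1 μM doses of Pathogen Box compounds. The medium was minimal RPMI or minimal RPMI plus chorismate end-products (2.2 μM folate, 7.3 μM pABA, 7.3 μM pHBA, 111 μM tyrosine, 90 μM phenylalanine, tryptophan). Growth inhibition was read by SYBR Green, normalised to untreated controls, with uninfected erythrocytes as background.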

[1] = 1 µM, MM + chorismate end-products (CM screening medium)
[2] = 5 µM, MM + chorismate end-products (CM screening medium)

Compound | growth inhibition [1] | growth inhibition (1 µM, minimal medium (MM)) | growth inhibition [2] | growth inhibition (5 µM, minimal medium (MM))
Cc1nc(-c2ccccn2)nc(N(C)CCc2ccccc2)c1Cl | 31.5% | 23.4% | 82.9% | 83.8%
Cc1cccc(Cn2ccc(NC(=O)c3ccc4c(c3)OCO4)n2)c1 | 18.2% | 6.8% | 12.8% | 17.9%
CCC(Sc1nc2ccccc2o1)C(=O)Nc1nnc(C)s1 (configuration not stated) | 13.2% | 0.545% | < 0% | 0.009%

Source: the supplement of paper PMC6763611
